From PubChem BioAssay (NCI) come the findings set out here.

“And” between values parts separate entries of the source, which are not always exact repeats. Equal entries are not always repeated. The panel holds about 83,000 compounds, 20% with a hit somewhere; the sample as a whole holds those more often.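 Testing used 96-well plates and a 48-hour single-concentration exposure. Example: -40 means 40% of the starting cells died.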 Unmarked numbers belong to inactive results. The source made the active and inactive calls. The calls were made as follows: active = growth percent below 10; inactive = the rest.

In the assay the test system is MDA-MB-468 breast. The assay is described as follows: NCI-60 one-dose screen, 48 h (100 = growth as untreated, 0 = no growth, -100 = all killed). As to conditions: 10 µM unless noted.
Take `C=NNc1ccccc1`: the growth is 91.2%.
The figure for `COc1ccc(S(=O)(=O)NC2c3ccccc3CC2O)cc1OC` (stereo not given) is 111%; for `CCN(CCNS(C)(=O)=O)c1ccc(N)c(C)c1` it is 56.5% and 69.7%; for `COc1ccc(/C=C/C(=C/c2c(O)[nH]c3cc(Br)ccc23)N=O)cc1` it is 114%.
The figure for `CC1=C(C)C(=O)C(Nc2ccccc2)=C(Cl)C1=O` is -76% (active); for `COc1ccc2c(c1)CCNC21C(=O)Nc2c(Br)cc(Br)cc21` (stereo not given) it is 137%.
The figure for `C[n+]1c(/C=C/c2ccc([N+](=O)[O-])cc2)ccc2ccccc21` is 52.5%; for `CC(C)(C)OC(=O)CN1CCc2c(sc3ncnc(N/N=C/c4cccc5ccccc45)c23)C1` it is 34.3%.
For `O=C1[C@@H]2Cc3c([nH]c4ccccc34)[C@H](c3ccc(Br)cc3)N2C(=O)CN1C1CCN(Cc2c(Cl)cccc2Cl)CC1`, the growth was 95.9%.
Under `O=c1[nH]c2ccc(Cl)cc2cc1CSc1ccccc1Nc1nccc(-c2ccc(Cl)cc2)n1` stands 93.3%.
Regarding `c1ccc(CNc2c3ccccc3nc3ccccc23)cc1`, the growth was 19.4%.
Under `O=C1COCCN1c1ccc(NCc2cn(Cc3ccccc3)c3ccccc23)cc1` stands -76% (active); under `CCc1cc2n(n1)-c1ncc(C(=O)OC)cc1Oc1ccccc1-2`, 95.2%; under `CS(=O)(=O)Nc1cc(-c2ccc3ncnc(Nc4ccc5[nH]ncc5c4)c3c2)cnc1Cl`, 16.6%.
The figure for `COc1ccc(C(=O)n2nc(-c3ccccc3)nc2N)cc1OC` is 68.8%.
On to `O=C(NNc1nc2cc(F)ccc2n2c(CN3CC4CNCC4C3)ccc12)c1cnccn1` (stereo not given), for which the growth is 3.88% (active).
Under `CN(C[C@H]1Cc2c(cccc2N2CCN(c3ncccn3)CC2)CN1)[C@H]1CCCc2cccnc21` stands 37.6%; under `CC1=C(C(=O)c2ccccc2)C(c2ccc3c(c2)OCO3)NC(=S)N1` (stereo not given), 54.3%; under `C=C(C)[C@@H]1CC[C@]2(C(=O)N3CCCNCC3)CC[C@]3(C)[C@H](CC[C@@H]4[C@@]5(C)CCC(=O)C(C)(C)[C@@H]5CC[C@]43C)[C@@H]12`, 90.8%.
For the molecule `COc1ccc(C2SC(C)C(=O)N2CCc2cccs2)cc1OC` (stereo not given), the growth was 48.1%.
Under `O=S(=O)(NCCNc1nccc(-c2c(-c3ccccc3)nc3sccn23)n1)c1ccc(O)cc1` stands 19.9%; under `COc1cc(-c2csc(NC(=O)c3cc(C(F)(F)F)cc(C(F)(F)F)c3)n2)cc(OC)c1OC`, 6.71% (active).
The figure for `O=c1c2ccccc2sc2c(NCCN3CCOCC3)nc3ccccc3c12` is 59.4%.
`CCNc1nc(-c2ccc(Cl)c(OC)c2)c(-c2ccnc(NCCNS(=O)(=O)c3ccc(Cl)cc3)n2)s1`: the growth is -8.24% (active).
For `O=C(Cn1cc(CN2CCCCCC2)nn1)Nc1ccc2c(ccn2Cc2ccccc2)c1`, the growth is 74.9%.
The figure for `NS(=O)(=O)c1ccc(NC(=O)/C(=C\c2ccc(Cl)cc2Cl)NC(=O)c2ccccc2)cc1` is 110%; for `CCCNC(=O)Oc1ccc(/C(=C(/C)Cc2ccc(OC)cc2)c2ccc(OCCN3CCCCC3)cc2)cc1` it is 79.6%; for `CC1=C(C)C[C@]2(C(=O)O[C@H]3CCCC[C@@H]32)[S@](=O)C1` it is 114%.
Under `Oc1ccc(-c2nc3ccc4[nH]ncc4c3c3c2CCCC3)c2cccnc12` stands -17.1% (active); under `CC(=O)Nc1ccc(S(=O)(=O)Nc2cccc(-c3nc(-c4ccc(NC(=O)c5cccnc5)cc4Cl)no3)c2)cc1`, 18.4%; under `CCOC(=O)C(CCC1=NC(C)(C)CC(C)O1)C(=O)OCC` (stereo not given), 70.5%.
The figure for `OC1Cc2ccccc2C1` is 105%; for `COC1OC(C(O)C(O)CO)C(O)C(O)C1O` (stereo not given) it is 101%.
`N/C(=N\C(N)=N\c1nc2ccccc2s1)c1cccc(Cl)c1`: the growth was 110%.
The figure for `CCCC(=O)Oc1ccc(/C(=C(/CC)Cc2ccccc2)c2ccc(OCCN3CCCC3)cc2)cc1` is 42.8%.
Under `COc1ccc(-c2cc(-c3nnc(SCC(=O)Nc4ccc(/C(C)=N\O)cc4)n3-c3ccccc3)c3cc(OC)ccc3n2)cc1` stands 62.4%.
In the case of `COc1ccc(NC(=O)c2ccc(C(=O)Nc3ccc(OC)cc3OC)cc2)c(OC)c1`, the growth is 85%.
Under `COc1ccc(O)c(-c2cc(-c3ccccc3)c(C#N)c(=O)[nH]2)c1` stands 92.8%; under `Cc1[nH]n(-c2cccc(Cl)c2)c(=O)c1/C=C1\C=Nc2ccc(Br)cc21`, 35.7%; under `O=C(NNc1ccc(-c2ccccc2)nn1)c1ccc(F)cc1`, 98.2%.
